# Data published in PubChem BioAssay (Tox21).
# Records with an inconclusive call do not appear. Unmarked numbers belong to inactive results. Activity calls are given as the source filed them. Unless noted, the call rests on the fitted dose curve; in most records, active means well fitted cell-killing curve with a large enough effect in the repeat runs (not every such curve was filed as active); inconclusive means weak or mixed curves, or effect the other way; inactive means no such curve, though single readings can be large or run the other way.
# Target: Bile acid receptor (Homo sapiens) (UniProt Q96RI1)
# Experiment: qHTS assay to identify small molecule agonists of the farnesoid-X-receptor (FXR) signaling pathway (AID 743220; active means well fitted activation curve with a large enough effect in the signal ratio in the repeat runs, not every such curve was filed as active; the % refers to the signal ratio)
# Conditions: HEK293T FXR-UAS-bla, beta-lactamase FRET ratio, 16 h; series mostly up to 62.6 µM
# Outline: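 FXR-UAS-bla HEK 293T cells carrying a UAS-driven beta-lactamase reporter were plated for 5 h at 37C/5% CO2, then exposed to DMSO-dissolved Tox21 10K compounds for 16 h at 37C. A LiveBLAzer B/G FRET substrate was loaded for 2 h at room temperature before fluorescence reading.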
# On the % scale 0 is the no-effect control and ±100 the full control effect.
# Sequence of Bile acid receptor (Homo sapiens) (Q96RI1 whole entry, looked up): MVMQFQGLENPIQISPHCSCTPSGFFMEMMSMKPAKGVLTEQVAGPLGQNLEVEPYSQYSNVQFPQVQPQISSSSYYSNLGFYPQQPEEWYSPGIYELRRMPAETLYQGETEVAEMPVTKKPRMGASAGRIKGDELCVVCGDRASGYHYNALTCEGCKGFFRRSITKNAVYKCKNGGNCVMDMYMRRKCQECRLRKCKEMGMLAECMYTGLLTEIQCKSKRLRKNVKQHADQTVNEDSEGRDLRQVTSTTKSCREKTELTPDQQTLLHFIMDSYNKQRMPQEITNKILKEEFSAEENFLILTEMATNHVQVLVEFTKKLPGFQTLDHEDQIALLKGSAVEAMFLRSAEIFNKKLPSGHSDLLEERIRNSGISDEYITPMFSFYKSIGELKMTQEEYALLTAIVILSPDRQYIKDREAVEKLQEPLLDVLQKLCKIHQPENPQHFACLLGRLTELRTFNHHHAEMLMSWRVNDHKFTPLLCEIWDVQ
row,Compound,outcome
1,CC(=O)Nc1ccc(OCC(O)CNC(C)C)cc1 (centres undefined),inactive
2,NS(=O)(=O)Cc1noc2ccccc12,inactive
3,CN(C)C(=O)Oc1cccc([N+](C)(C)C)c1,inactive
4,CC(CO)(CO)[N+](=O)[O-],inactive
5,CC(C#N)(CCC(=O)O)N=NC(C)(C#N)CCC(=O)O (centres undefined),inactive
6,CCN1CCOCC1,inactive
7,C[C@@H]1C[C@H]2[C@@H]3C[C@H](F)C4=CC(=O)C(Cl)=C[C@]4(C)[C@@]3(F)[C@@H](O)C[C@]2(C)[C@@]1(O)C(=O)CO,inactive
8,NC(=O)Cc1cccc2ccccc12,inactive
9,C[N+]1(CC2COC(c3ccccc3)(c3ccccc3)O2)CCCCC1 (centres undefined),inactive
10,O=C(O)c1cn(C2CC2)c2cc(N3CCNCC3)c(F)cc2c1=O,inactive
11,CCCCCCCCCCCCSC,inactive
12,CC(C)c1ccc2ncccc2c1,inactive
13,CC(=O)N1C[C@H](O)C[C@H]1C(=O)O,inactive
14,O=C1NC(=O)C2CC=CCC12 (centres undefined),inactive
15,N[C@H](C(=O)O)[C@@H](O)c1ccc(O)c(O)c1,inactive

# Tested on: not listed separately
# Experiment: qHTS assay to identify small molecule antagonists of the farnesoid-X-receptor (FXR) signaling pathway - cell viability counter screen (AID 743221); further: nearly all actives have a fitted effect of over 50% in size
# Conditions: FXR-bla HEK293T viability, CellTiter-Glo luminescence, 16 h; series mostly up to 62.6 µM
# Outline: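 GeneBLAzer FXR-UAS-bla HEK 293T cells, compound plus chenodeoxycholic acid (50 uM final), 16 h at 37 C. CellTiter-Glo added to the same wells after the beta-lactamase read; luminescence read after 30 min at room temperature as viability.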
Compound,outcome,"activity change, negative = cytotoxicity"
C[N+]1(C)[C@@H]2CC(OC(=O)[C@H](CO)c3ccccc3)C[C@H]1[C@@H]1O[C@@H]12 (some centres undefined),inactive,–
CC1=NN(c2cccc(S(=O)(=O)O)c2)C(=O)C1,inactive,–
CC(=O)Nc1ccc(OCC(O)CNC(C)C)cc1 (centres undefined),inactive,–
NS(=O)(=O)Cc1noc2ccccc12,inactive,–
CCCO[Si](OCCC)(OCCC)OCCC,inactive,–
C[C@H]1C[C@H]2[C@@H]3CCC4=CC(=O)C=C[C@]4(C)[C@H]3C(=O)C[C@]2(C)[C@@]1(O)C(=O)CO,inactive,–
CCCc1nn(C)c2c(=O)[nH]c(-c3cc(S(=O)(=O)N4CCN(C)CC4)ccc3OCC)nc12,inactive,–
CN(C)C(=O)Oc1cccc([N+](C)(C)C)c1,inactive,–
CC[C@H]1OC(=O)[C@H](C)[C@@H](O[C@H]2C[C@@](C)(OC)[C@@H](O)[C@H](C)O2)[C@H](C)[C@@H](O[C@@H]2O[C@H](C)C[C@H](N(C)C)[C@H]2O)[C@](C)(OC)C[C@@H](C)C(=O)[C@H](C)[C@@H](O)[C@]1(C)O,inactive,–
OCCCCCO,inactive,–
CCCCOCCOC(=O)COc1cc(Cl)c(Cl)cc1Cl,inactive,–
CC1(C)[C@@H]2CC[C@@]1(C)[C@H](O)C2,inactive,–
CC(CO)(CO)[N+](=O)[O-],inactive,–
O=C(CO)[C@@H](O)[C@H](O)[C@@H](O)CO,inactive,–
CC1CCC(CO)CC1 (centres undefined),inactive,–
CC(C#N)(CCC(=O)O)N=NC(C)(C#N)CCC(=O)O (centres undefined),inactive,–
CCCCS(=O)(=O)N[C@@H](Cc1ccc(OCCCCC2CCNCC2)cc1)C(=O)O,inactive,–
CCN1CCOCC1,inactive,–
C[C@@H]1C[C@H]2[C@@H]3C[C@H](F)C4=CC(=O)C(Cl)=C[C@]4(C)[C@@]3(F)[C@@H](O)C[C@]2(C)[C@@]1(O)C(=O)CO,inactive,–
CC(C)NNC(=O)c1ccncc1,inactive,–

Compound,outcome,"activity change, negative = cytotoxicity"
NC(=O)Cc1cccc2ccccc12,inactive,–
CCCC[N+](C)(CCCC)CCCC,inactive,–
CCOC(=O)c1ccccc1,inactive,–
CCC(C)(CN(C)C)OC(=O)c1ccccc1 (centres undefined),inactive,–
C=CN1CCCCCC1=O,inactive,–
C1CCC2(CCCCO2)OC1,inactive,–
CO/N=C(\C(=O)N[C@@H]1C(=O)N2C(C(=O)O)=C(CSc3nc(=O)c(O)nn3C)CS[C@H]12)c1csc(N)n1,inactive,–
C[N+]1(CC2COC(c3ccccc3)(c3ccccc3)O2)CCCCC1 (centres undefined),inactive,–
CC/C=C\CCOC(C)OCC (centres undefined),inactive,–
O=C(O)c1cn(C2CC2)c2cc(N3CCNCC3)c(F)cc2c1=O,inactive,–
CCCCCCCCCCCCSC,inactive,–
CC(C)c1ccc2ncccc2c1,inactive,–
CC(=O)N1C[C@H](O)C[C@H]1C(=O)O,inactive,–
C[N+]12CCC(CC1)C(OC(=O)C(O)(c1ccccc1)c1ccccc1)C2 (centres undefined),inactive,–
CCN[C@@H]1C[C@H](N)[C@@H](OC2OC(CN)=CCC2N)[C@H](O)[C@H]1O[C@H]1OC[C@](C)(O)[C@H](NC)[C@H]1O (some centres undefined),–,2.76% [at 0.55 µM]
CCCCCCCCCCCCCCC(=O)O,inactive,–
O=C1NC(=O)C2CC=CCC12 (centres undefined),inactive,–
N[C@H](C(=O)O)[C@@H](O)c1ccc(O)c(O)c1,inactive,–
COc1ccnc(CS(=O)c2nc3cc(OC(F)F)ccc3[nH]2)c1OC (centres undefined),inactive,–
